a7 integrin act – integrin-mediated muscular dystrophy alleviation activation; alpha7betagal myoblasts, beta-gal FDG fluorescence, 48 h; Potency, µM (series often up to 38.3 µM), hits mostly activators; actives 0.064% (n = 350,000); further: nearly all actives have a fitted effect of over 60% in size
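Alpha7betagal+/- myoblasts (passage 13) were plated 16-24 hr, then exposed to compounds (1:260 dilution of DMSO stock) for 48 hours at 37C. After MPER lysis, β-galactosidase reporter activity was read as FDG fluorescence (ex 480/em 540) after 30 minutes.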
ERG-DNA inh – inhibitors of human ERG Ets domain-DNA interaction; Potency, µM (doses to about 76.9 µM), usual class: inhibitors; fluorescence polarization, His-ERG Ets domain / labelled DNA; P11308; actives 0.028% (n = 370,000); active means well fitted inhibition curve with a large enough effect in the polarisation, with a control signal flat; inconclusive means small, poorly fitted or top-dose-only effect, or effect the other way, or a change in a side signal; inactive means no such curve, though single readings can be large or run the other way; the % refers to the polarisation;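 further: polarization taken with two DNA probes labelled with fluorescein and Texas red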
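His-tagged ERG Ets domain (1 uM in the protein solution; 300mM KCl, 50mM Tris-HCl, 1mM EDTA, 1mM DTT, pH 7.5) received compound, then a probe mix of 5 nM fluorescein-DNA and 100nM Texas-615-DNA. Fluorescence polarization was read for both dyes.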
RORgamma inh – blocks mouse ROR gamma transcriptional activity; P51450; Drosophila S2 Gal4-RORgamma UAS-luciferase reporter, 20 h; actives 5.4% (n = 310,000); Potency, µM (doses to about 53.6 µM), hits mostly inhibitors; AID 2551; further: nearly all actives have a fitted effect of over 60% in size
Target sequence (P51450 whole entry, looked up, the tested form may be a part): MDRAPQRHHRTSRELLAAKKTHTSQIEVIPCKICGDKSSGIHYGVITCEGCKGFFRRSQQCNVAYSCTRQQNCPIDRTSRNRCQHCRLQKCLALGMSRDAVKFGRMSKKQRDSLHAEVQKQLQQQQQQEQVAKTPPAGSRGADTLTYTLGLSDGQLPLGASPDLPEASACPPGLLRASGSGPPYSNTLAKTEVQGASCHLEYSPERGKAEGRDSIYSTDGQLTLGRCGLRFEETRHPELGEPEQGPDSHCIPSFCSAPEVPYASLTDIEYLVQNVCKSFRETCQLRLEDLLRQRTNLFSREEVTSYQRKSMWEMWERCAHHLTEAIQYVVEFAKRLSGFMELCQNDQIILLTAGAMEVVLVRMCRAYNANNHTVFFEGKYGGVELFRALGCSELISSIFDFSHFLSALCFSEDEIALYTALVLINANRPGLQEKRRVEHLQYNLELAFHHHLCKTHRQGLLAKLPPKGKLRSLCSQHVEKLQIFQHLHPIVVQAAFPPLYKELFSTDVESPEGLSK
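In this cell-based reporter format, copper sulfate (700 uM final) drives Gal4–ROR gamma fusion expression from a metallothionein promoter in Drosophila Schneider cells; compounds preincubated 1 hr, reporter read after 20 hr at ambient temperature.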
Gal4-VP16 FLuc – counter-screen for ROR gamma inhibitors: Gal4-VP16 reporter. Drosophila S2 Gal4-VP16 UAS-luciferase, luminescence, 20 h. Potency, µM (doses to about 53.6 µM), actives largely listed as inhibitors. actives 3.5% (n = 310,000). AID 2546;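 further: Gal4-VP16 expression switched on by copper sulfate through the metallothionein promoter; nearly all actives have a fitted effect of over 50% in size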
Giardia killer – Giardia lamblia killing. actives 0.15% (n = 340,000). activity change, % at 7.66 µM, hits read low. Giardia lamblia trophozoite viability; in the data active means activity change below about -80%; inconclusive means between about -30% and that limit;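 further: parasites exposed to compound for two days anaerobically before the ATP read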
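Killing of trophozoites was scored by loss of ATP luminescence after a 48 hrs anaerobic exposure to compounds at 37 deg C, using 100 cells per well.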
A number is an active result; 0 = inactive; ? = inconclusive; - = no result shown; ! = not confirmed by another sample; [ ] = dose if it differs, or a comment. The entries come from a sample that favours hits as a whole. Unless noted, the call rests on the fitted dose curve; in most records, active means well fitted curve in the direction sought with a large enough effect; inconclusive means small, poorly fitted or top-dose-only effect, or another doubt; inactive means no such curve, though single readings can be large; an effect the other way counts as inactive or inconclusive.

SMILES	a7 integrin act	ERG-DNA inh	RORgamma inh	Gal4-VP16 FLuc	Giardia killer
O=C(Nc1cc(Oc2ccc(Cl)cc2)cc([N+](=O)[O-])c1)c1ccco1	0	0	?	7.9µM	0
CCOc1ccc(S(=O)(=O)Nc2ccc(O)c(Sc3ncn[nH]3)c2)cc1	0	0	?	3.55µM	0
O=C(N/N=C\C=C\c1ccco1)c1cc(-c2ccc3ccccc3c2)n[nH]1	0	0	2.2µM	1µM	0
COc1ccccc1-c1nn(CCC(=O)Nc2cccc(C(C)=O)c2)c2nc(C)cc(C)c12	-	0	-	-	-
CCn1cc(/C=N\NC(=O)Cc2ccc(Cl)cc2)cn1	0	-	0	?	0
Cc1nc2sc3c(c2c(=O)o1)CC(C)(C)OC3	0	0	0	0	0
O=C(c1ccc(CSc2nc3ccncc3n2Cc2cccc(F)c2)cc1)N1CCCCC1	-	0	-	-	-
COc1ccccc1NC(=S)NC1CCCCCC1	0	0	6.3µM	4µM	0
CCOC(=O)c1nn(-c2ccccc2)c(=O)cc1OCC(=O)Nc1ccccc1OCC	0	0	-	-	0
CCN1C(=O)[C@@H]2[C@H]3C(=CC[C@@H]2C1=O)C1(OCCCO1)[C@H]1O[C@@H]1[C@H]3O	-	-	0[10 µM]	0[10 µM]	-
Cc1nc2ccccc2n1Cc1ccc(Cl)cc1	-	0	?	10µM	0
CCN1CNC(=S)N(C(C)c2ccccc2)C1 (stereo not drawn)	0	0	10µM	13µM	0
O=C(CNc1cccc2ccccc12)N/N=C/C=C/c1ccco1	0	0	13µM	?	0
NS(=O)(=O)c1ccc(N=Nc2ccc(O)c3ncccc23)cc1	0	0	0	?	0
CCOC(=O)N1CCC(=NNC(=O)c2ccccc2F)CC1	0	0	0	0	0
C=C(C)CNC(=S)NNC(=O)CCn1c2ccc(Cl)cc2c2cc(Cl)ccc21	0	0	0.631µM	0.501µM	0
O=C(CNC(=O)c1nc[nH]c1C(=O)NCc1ccccc1)OCc1ccccc1	0	0	11µM	?	0
CC(C)n1c(=S)[nH]c2scc(-c3cccs3)c2c1=O	?	0	?	0	0
Cc1ccc2sc(NNC(=O)C3=COCCO3)nc2c1C	0	0	5.6µM	?	0
CC1Sc2ccc(S(=O)(=O)CCC(=O)N3CCc4ccccc43)cc2NC1=O (stereo not drawn)	0	0	0	0	0
COc1ccc(C2(C(=O)NCCN3CCOCC3)CCOCC2)cc1	0	0	0	0	0
O=C(NC12CC3CC(CC(C3)C1)C2)c1ccc([N+](=O)[O-])o1	0	0	?	?	-93
CC(=O)c1ccc(N2CCN(c3ncnc4onc(-c5ccc(Cl)cc5)c34)CC2)cc1	-	0	-	-	-
Cc1c(C(=O)Nc2cccc([N+](=O)[O-])c2)csc1-c1ccccc1	0	0	?	0	0
Cc1cc(C)cc(NC(=S)N2CCN(c3ncc(C(F)(F)F)cc3Cl)CC2)c1	0	0	3.55µM	0	0
SMILES	a7 integrin act	ERG-DNA inh	RORgamma inh	Gal4-VP16 FLuc	Giardia killer
NC(N)=NCCC[C@H](NC(=O)[C@H](Cc1ccccc1)NC(=O)[C@@H]1CCCN1C(=O)[C@H](CO)NC(=O)[C@H](Cc1ccccc1)NC(=O)CNC(=O)[C@@H]1CCCN1C(=O)[C@@H]1CCCN1C(=O)[C@@H](N)CCCN=C(N)N)C(=O)O	-	-	0	0	-
CC(=O)N(C)c1ccc(NC(=O)Nc2ccc(Cl)cc2)cc1	0	0	-	-	0
O=C(CCCCCNc1nc(=S)[nH]c2ccccc12)NCc1ccccc1Cl	-	-	17.8µM	?	-
O=C(c1ccccc1)N1CCCN(c2nccc(C(F)(F)F)n2)CC1	0	0	0	0	0
COCCCNC(=O)c1ccc(-c2nc(CS(=O)(=O)c3ccc(C)cc3)c(C)o2)cc1	-	0	-	-	-
O=C(NCc1ccccc1CN1CCCC1)c1cccc(S(=O)(=O)N2CCOCC2)c1	0	0	-	-	0
COc1ccc(NC(=S)/N=C(\N)Nc2nc(C)c3ccc(C)cc3n2)cc1	0	0	0.63µM	2µM	0
C=CCn1c(-c2cc3cccc(OC)c3o2)n[nH]c1=S	0	0	3.5µM	?	0
CC(C)CNc1nc(C#N)nc(Nc2ccccc2)n1	-	-	-	0	-
Cc1ccccc1NC(=S)NC(NC(=O)COc1ccccc1)C(Cl)(Cl)Cl (stereo not drawn)	0	0	?	0	0
Cc1cc(C)nc(-n2nc(C)cc2NC(=O)c2ccc3c(c2)OCO3)n1	-	-	0	0	-
Cc1ccc(C(=O)CN2C(=O)c3ccccc3S2(=O)=O)cc1	0	0	2.24µM	?	?
O=C(CNC(=O)C1COc2ccccc2O1)N/N=C/c1ccc(O)cc1O (stereo not drawn)	0	0	13µM	0	0
O=[N+]([O-])c1ccc(O)c(/C=N/Nc2ccc(Cl)nn2)c1	0	0	1µM	1.41µM	0
CC/C(CC(=O)C(F)(F)F)=N\NC(=O)/C(C#N)=C/N(C)C	0	0	7.08µM	?	0
CN(C)C(=S)Nc1ccc2ccccc2c1	0	0	16µM	?	0
CCOC(=O)N1CCC2(CC1)C(C#N)=C(N)Oc1c2sc2nc(C)cc(C)c12	0	-	8.91µM	?	0
COC(=O)CSc1nnc(-c2ccc(OC)cc2OC)o1	0	-	?	0[0.365 µM]	0
C/C(=N\NC(=O)c1cccc(F)c1)c1ccc(Br)s1	0	0	0.79µM	1.3µM	0
COc1ccc(C(=O)CCS(=O)(=O)c2ccc(C)cc2)cc1OC	0	0	2.8µM	4.5µM	0
COc1ccc2c(c1)C(=O)[C@@H](OC(=O)Nc1ccc(C)c(Br)c1)[C@H](c1ccc(OC)c(Br)c1)O2	-	-	0	0	-
Cc1ccc(/C=N/NC(=O)Cc2ccc(Cl)cc2)c(O)c1	0	0	0.224µM	0.562µM	0
COc1ccc(C2c3ccc4ccccc4c3Oc3ncn(CCCO)c(=N)c32)cc1 (stereo not drawn)	0	0[15.4 µM]	4µM	0	0
COc1cc(NC(=O)CSc2nnc(-c3cc(C)on3)o2)cc(OC)c1	?	0	0	0	0
CC1(C)CC2(CCO1)CNC(=O)O2 (stereo not drawn)	0[7.66 µM]	0	0	0	0
SMILES	a7 integrin act	ERG-DNA inh	RORgamma inh	Gal4-VP16 FLuc	Giardia killer
CC1=C/C(=N\OS(=O)(=O)c2ccccc2)C(C)=CC1=O	0	0	1.1µM	2.5µM	0
COCC(=O)N(Cc1ccc(OC)cc1)Cc1nc2ccccc2c(=O)[nH]1	0	0	0[0.365 µM]	-	0
COc1ccccc1CCN1C(=S)NC(C)(C)CC1(C)O (stereo not drawn)	0	0	2.8µM	5.6µM	0
O=S(=O)(NC1CCCCCCC1)c1ccccc1	0	0	0	0	0
Cc1ccc(O)c(C(=O)c2cnn(C(=O)c3cccc(S(=O)(=O)N(C)C)c3)c2)c1	0	0	-	-	0
COc1ccc(C2CCCN2C(=O)Nc2ccc(C)c(C)c2)cc1OC (stereo not drawn)	0	0	0	0	0
O=C(/C=C/c1ccco1)NCC(=O)N/N=C/c1ccccc1[N+](=O)[O-]	0	0	0	0	0
COc1ccccc1NC(=S)NNC(=O)c1ccncc1	0	0	0	0	0
CCOC(=O)C1=C(C)N(CC)C(=S)NC1c1ccccc1OC(F)F (stereo not drawn)	0	0	2µM	?	0
CC(=O)c1cccc(N=c2scc(-c3ccc(S(=O)(=O)N4CCOCC4)cc3)n2CCO)c1	0	0	?	2µM	0

High-throughput results: PubChem, National Center for Advancing Translational Sciences (NCATS)
